Values joined by “and” are separate entries in the source; they are usually repeats but may differ in a detail not shown here. Equal values may be shown once. Results filed as inconclusive are left out. Active and inactive are the calls of the source. Unless noted, calls come from the whole dose curve; as a rule, active = well fitted curve in the direction sought with a large enough effect in the repeat runs; inconclusive = weak or mixed curves; inactive = no such curve, though single readings can be large; an effect the other way counts as inactive or inconclusive.
What was measured:
[1] = qHTS assay for small molecule agonists of the p53 signaling pathway (AID 651631; calls by dose curve; note: nearly all actives have a fitted effect of over 15% in size)
Method in brief: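 p53RE-bla HCT-116 cells; compounds 16 h, 37 °C; LiveBLAzer B/G FRET substrate 2 h RT; fluorescence intensity read-out, qHTS format.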

[2] = qHTS assay for small molecule disruptors of the mitochondrial membrane potential - cell viability (AID 720634; calls by dose curve; note: nearly all actives have a fitted effect of over 20% in size; note: potency is the fitted concentration of half-maximal effect)
Method in brief: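 Cytotoxicity was measured by ATP quantitation in HepG2 wells that had first been treated with compound for 1 hr and stained with m-MPI dye; CellTiter-Glo incubation was 30 min at room temperature.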

[3] = qHTS assay to test for compound auto fluorescence at 590 nm (red) in HepG2 cells (AID 720674)
Method in brief: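 We screened compounds on adherent HepG2 cells, incubating them for an hour at 37 C in 5% CO2 before reading emission at 590 nm under 540 nm excitation; values reflect equivalence to Rose Bengal sodium fluorescence.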

[4] = qHTS assay to test for compound auto fluorescence at 535 nm (green) in HepG2 cells (AID 720675)
[5] = qHTS assay to test for compound auto fluorescence at 460 nm (blue) in HEK293 cells (AID 720678)
Method in brief: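 After cell attachment (4-5 hr, 37C), compounds were pinned onto HEK293 monolayers in 10% dialyzed FBS medium. The blue channel (405/460 nm) was read following overnight culture. Equivalency was calculated against triamterene.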

[6] = qHTS assay to test for compound auto fluorescence at 590 nm (red) in HEK293 cells (AID 720679)
Method in brief: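 Plates of HEK293 cells (10% dialyzed FBS) are treated with 23 nL compound or DMSO vehicle after a 4-5 hr attachment period, incubated overnight at 37C, and read for red fluorescence at 540/590nm.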

[7] = qHTS assay to test for compound auto fluorescence at 535 nm (green) in HEK293 cells (AID 720680)
[8] = qHTS assay to test for compound auto fluorescence at 460 nm (blue) in HEK293 cell free culture (AID 720681)
Method in brief: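 Blue fluorescence (Ex 405/Em 460 nm, triamterene-equivalent) was read immediately after pin transfer of compound or DMSO into medium (DMEM, 10% FBS) without cells.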

[9] = qHTS assay to test for compound auto fluorescence at 535 nm (green) in HEK293 cell free culture (AID 720682)
Method in brief: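 Cell-free medium (DMEM, 10% FBS) receives compound or DMSO by pintool. Plate read directly at Ex 485/Em 535 nm. Signal converted to fluorescein equivalency.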

[10] = qHTS assay to test for compound auto fluorescence at 590 nm (red) in HEK293 cell free culture (AID 720683)
Method in brief: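 Red-channel autofluorescence of compounds in culture medium (DMEM, 10% FBS), no cells, measured at 540/590 nm. Rose Bengal sodium is the reference fluorophore for equivalence.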

[11] = qHTS assay to test for compound auto fluorescence at 460 nm (blue) in HepG2 cell free culture (AID 720685)
Method in brief: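 Cell-free plates of MEM plus 10% FBS received 23 nL compound or DMSO vehicle; blue-channel (405/460 nm) intensity scored against triamterene as reference fluorophore.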

[12] = qHTS assay to test for compound auto fluorescence at 535 nm (green) in HepG2 cell free culture (AID 720686)
[13] = qHTS assay to test for compound auto fluorescence at 460 nm (blue) in HepG2 cells (AID 720687)
Method in brief: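 Blue-channel autofluorescence (Ex/Em 405/460 nm, triamterene-equivalent) was measured after 1 hr compound exposure at 37 C, 5% CO2. Cells were HepG2, plated overnight at 37 C in MEM plus 10% FBS.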

[14] = qHTS assay for small molecules that induce genotoxicity in human embryonic kidney cells expressing luciferase-tagged ATAD5 - cell viability (AID 651634; calls by dose curve; note: nearly all actives have a fitted effect of over 25% in size)
Method in brief: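 Cells (HEK293T, luciferase-tagged ATAD5) are seeded at 2,000 per well, dosed with compound or DMSO vehicle, and incubated 15.5 hr at 37C and 5% CO2. CellTiter-Fluor is added for 30 min before fluorescence is measured.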

[15] = qHTS assay for small molecule disruptors of the mitochondrial membrane potential (AID 720635); note: potency is the fitted concentration of half-maximal effect
Method in brief: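 Mitochondrial membrane potential tracked with Mito-MPS dye, red aggregates (ex 540/em 590 nm) against green monomers (ex 490/em 535 nm). Compound treatment 1 hr at 37C, dye 30 min in HepG2.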

[16] = qHTS assay to test for compound auto fluorescence at 590 nm (red) in HepG2 cell free culture (AID 720684)
Method in brief: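 No cells present: MEM + 10% FBS only. Compound pinned in, red label read (540/590 nm). Activity = fluorescence equivalent to Rose Bengal sodium.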

[17] = molecular target: Glucocorticoid receptor (Homo sapiens) (UniProt P04150); experiment: qHTS assay to identify small molecule agonists of the glucocorticoid receptor (GR) signaling pathway (AID 720691; active = well fitted activation curve with a large enough effect in the signal ratio in the repeat runs, not every such curve was filed as active; the % refers to the signal ratio; note: potency is the fitted concentration of half-maximal effect)
Sequence of Glucocorticoid receptor (Homo sapiens) (P04150 whole entry, looked up): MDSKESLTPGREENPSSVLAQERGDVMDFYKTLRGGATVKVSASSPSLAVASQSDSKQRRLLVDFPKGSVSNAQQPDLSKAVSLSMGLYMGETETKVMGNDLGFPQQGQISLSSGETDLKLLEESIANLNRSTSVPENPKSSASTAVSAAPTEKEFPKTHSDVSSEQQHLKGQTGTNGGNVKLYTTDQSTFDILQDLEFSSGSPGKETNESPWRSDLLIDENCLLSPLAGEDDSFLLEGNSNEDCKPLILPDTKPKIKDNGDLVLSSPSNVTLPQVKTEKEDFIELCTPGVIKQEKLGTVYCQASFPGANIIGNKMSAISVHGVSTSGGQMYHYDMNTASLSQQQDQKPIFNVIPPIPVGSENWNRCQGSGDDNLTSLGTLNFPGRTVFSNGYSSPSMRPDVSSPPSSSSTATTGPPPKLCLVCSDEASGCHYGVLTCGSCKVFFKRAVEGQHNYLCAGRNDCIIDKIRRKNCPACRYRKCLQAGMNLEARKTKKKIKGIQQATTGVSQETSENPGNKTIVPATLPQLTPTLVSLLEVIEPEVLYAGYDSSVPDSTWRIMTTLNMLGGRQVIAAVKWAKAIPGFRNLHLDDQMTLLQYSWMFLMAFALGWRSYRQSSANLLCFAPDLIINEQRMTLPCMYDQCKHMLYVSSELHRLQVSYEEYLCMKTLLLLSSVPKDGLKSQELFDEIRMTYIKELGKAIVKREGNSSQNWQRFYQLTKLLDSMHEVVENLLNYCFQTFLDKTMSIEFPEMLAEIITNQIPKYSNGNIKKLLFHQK
Method in brief: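 Steps: seed GR-bla HeLa cells, incubate 4 h at 37 C/5% CO2; pin-transfer DMSO-dissolved compounds; incubate 18 h at 37 C; add LiveBLAzer B/G FRET substrate; after 2 h at room temperature, measure fluorescence.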

[18] = molecular target: Glucocorticoid receptor (Homo sapiens) (UniProt P04150); experiment: qHTS assay to identify small molecule antagonists of the glucocorticoid receptor (GR) signaling pathway (AID 720692; active = well fitted inhibition curve with a large enough effect in the signal ratio in the repeat runs, not every such curve was filed as active; the % refers to the signal ratio; note: potency is the fitted concentration of half-maximal effect)
Method in brief: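 Antagonism was scored as loss of dexamethasone-driven (5 nM final) reporter signal in HeLa cells bearing a glucocorticoid response element–beta-lactamase construct, after 18 h compound exposure at 37 C and 2 h FRET substrate loading.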

[19] = qHTS assay for small molecule agonists of the p53 signaling pathway - cell viability (AID 651633; calls by dose curve; note: nearly all actives have a fitted effect of over 30% in size; note: potency is the fitted concentration of half-maximal effect)
Method in brief: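 Viability counter-read: CellTiter-Glo luminescence (30 min, room temperature) in the same p53RE-bla plates. These plates had been exposed to compounds for 16 h at 37 C.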

[20] = qHTS assay for small molecules that induce genotoxicity in human embryonic kidney cells expressing luciferase-tagged ATAD5 (AID 651632); note: nearly all actives have a fitted effect of over 15% in size
Method in brief: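 Cells were seeded at 2,000 per well, dosed with compound, and incubated 16 hr at 37C in 5% CO2. Luciferase activity was then quantified after a 30 min room-temperature incubation with Amplite.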

Measured: Potency

Nc1cccc2ccccc12
not listed: [14] | [15] | [16] | [17] | [18] | [19] | [20]
inactive: all other assays above

C=CCc1ccc(OC(=O)Cc2ccccc2)c(OC)c1
not listed: [8] | [19] | [20]
inactive: all other assays above

CCCCC(CC)COC(=O)c1c(Br)c(Br)c(Br)c(Br)c1C(=O)OCC(CC)CCCC (stereo unspecified)
active: [17] 33.8 µM
not listed: [15] | [19] | [20]
inactive: all other assays above

CNC(=O)Oc1cccc(N=CN(C)C)c1
not listed: [2] | [17] | [18] | [20]
inactive: all other assays above

OCCCl
not listed: [2] | [20]
inactive: all other assays above

CCCCC1C(=O)NC(=O)N(C2CCCCC2)C1=O (stereo unspecified)
not listed: [9] | [20]
inactive: all other assays above

Clc1ccc2ccccc2c1
not listed: [5] | [9] | [19] | [20]
inactive: all other assays above

O=C(O)C(F)(F)C(F)(F)C(F)(F)C(F)(F)C(F)(F)F
not listed: [15] | [16] | [20]
inactive: all other assays above

C1CCNCC1
not listed: [9] | [16] | [17] | [18] | [20]
inactive: all other assays above

CCCCCl
not listed: [14] | [15] | [16] | [20]
inactive: all other assays above

Nc1cc(Cl)cc(C(=O)O)c1Cl
not listed: [14] | [16] | [17] | [18] | [20]
inactive: all other assays above

CC(O)CN1CCN(CC(=O)[O-])CCN(CC(=O)[O-])CCN(CC(=O)[O-])CC1.[Gd+3] (stereo unspecified)
not listed: [5] | [20]
inactive: all other assays above

C[C@H](N)[C@H](O)c1ccc(O)c(O)c1
not listed: [5] | [14] | [15] | [17] | [18] | [20]
inactive: all other assays above

NC(=S)c1c(Cl)cccc1Cl
not listed: [8] | [14] | [20]
inactive: all other assays above

O=C(Cl)OCCOCCOC(=O)Cl
not listed: [2] | [8] | [14] | [15] | [16] | [19]
inactive: all other assays above

C[C@]12CC[C@H]3[C@@H](CCC4=CC(=O)CC[C@@H]43)[C@@H]1CC[C@@H]2OC(=O)CCc1ccccc1
active: [18] 6.74 µM
not listed: [2] | [8] | [9] | [14] | [20]
inactive: all other assays above

Clc1ccc(Cl)c(Cl)c1
not listed: [8] | [17] | [18] | [20]
inactive: all other assays above

CCCN(CCC)C(=O)Cc1c(-c2ccc(Cl)cc2)nc2ccc(Cl)cn12
not listed: [15] | [17] | [18] | [20]
inactive: all other assays above

FC(F)OC(F)(F)C(F)Cl (stereo unspecified)
not listed: [19] | [20]
inactive: all other assays above

c1ccc2c(c1)sc1ccccc12
not listed: [15] | [20]
inactive: all other assays above

O=S(=O)(c1ccccc1)c1ccccc1
not listed: [1] | [15] | [17] | [18]
inactive: all other assays above

CCOP(=O)(O)C(N)=O
active: [15] 3.44 µM
not listed: [1] | [8]
inactive: all other assays above

CC(C)(C)c1ccc(CCOc2ncnc3ccccc23)cc1
not listed: [1] | [8] | [16] | [17] | [18]
inactive: all other assays above

CCc1cnc(C2=NC(C)(C(C)C)C(=O)N2)c(C(=O)O)c1 (stereo unspecified)
not listed: [1]
inactive: all other assays above

COCc1cnc(C2=NC(C)(C(C)C)C(=O)N2)c(C(=O)O)c1 (stereo unspecified)
not listed: [1] | [2] | [8] | [14] | [15]
inactive: all other assays above

CCOC(=O)NC(O)C(Cl)(Cl)Cl (stereo unspecified)
not listed: [1] | [17] | [18] | [19]
inactive: all other assays above

CN1C[C@H](C(=O)N[C@]2(C)O[C@@]3(O)[C@@H]4CCCN4C(=O)[C@H](Cc4ccccc4)N3C2=O)C=C2c3cccc4[nH]cc(c34)C[C@H]21
active: [15] 4.22 µM and 9.73 µM and 18 µM
not listed: [1] | [14] | [18]
inactive: all other assays above

CC(C)(C)CC(C)(C)c1ccc(O)cc1
active: [19] 29.8 µM and 30.6 µM | [2] 23.7 µM and 17.2 µM | [15] 3.35 µM and 1.72 µM
not listed: [1] | [14] | [17] | [18]
inactive: all other assays above

— PubChem BioAssay (Tox21)
